An excerpt weighted towards active compounds, which were near 9.2% of everything screened.
SMN2 splice enh – SMN2 splice variant enhancement; HEK293 SMN2-luciferase splicing reporter, luminescence, 30-36 h; Potency, µM (highest dose often 46.1 µM), hits mostly activators; 210,000 tested, 2.8% active; note: nearly all actives have a fitted effect of over 55% in size
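HEK293 cells carry an SMN2 minigene-luciferase reporter in which exon 7 inclusion puts luciferase in frame. Cells were seeded at 2000 cells/well, attached for 10-12 hours, then exposed to compounds for 30-36 hours at 37C before ONE-Glo luminescence.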
ELG1 genotoxic – inducers of genotoxicity in HEK293T ELG1-luciferase cells | HEK293T ELG1-luciferase reporter, luminescence, 16 h | 330,000 tested, 1.3% active | Potency, µM (series often up to 46 µM), actives largely listed as activators; note: nearly all actives have a fitted effect of over 60% in size
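HEK293T cells expressing luciferase-tagged ELG1 were exposed to compound or DMSO vehicle for 16 hr at 37 °C and 5% CO2. Luciferase activity was then measured with ONE-Glo after 30 min at room temperature.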
ELG1 repair inh – inhibitors of ELG1-dependent DNA repair in HEK293T cells | HEK293T ELG1-luciferase reporter, luminescence, 16 h; DNA damage induced by 5-fluorouridine | Potency, µM (doses to about 46.1 µM), usual class: inhibitors | 330,000 tested, 2.3% active | AID 504467; note: nearly all actives have a fitted effect of over 55% in size
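Step one: seed 2,000 cells per well. Step two: pin-transfer compound or DMSO alongside 5-fluorouridine. Step three: incubate 16 hr, 37 °C, 5% CO2. Step four: add ONE-Glo, wait 30 min, read luminescence.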
FLuc modulator – inhibits or activates purified firefly luciferase, miR-21 counter-screen; AID 588342; purified FLuc, Km substrates, luminescence inhibition; Potency, µM (highest dose often 57.5 µM), usual class: inhibitors; P08659; 360,000 tested, 6.9% active; note: nearly all actives have a fitted effect of over 55% in size
Target sequence (P08659 whole entry, looked up): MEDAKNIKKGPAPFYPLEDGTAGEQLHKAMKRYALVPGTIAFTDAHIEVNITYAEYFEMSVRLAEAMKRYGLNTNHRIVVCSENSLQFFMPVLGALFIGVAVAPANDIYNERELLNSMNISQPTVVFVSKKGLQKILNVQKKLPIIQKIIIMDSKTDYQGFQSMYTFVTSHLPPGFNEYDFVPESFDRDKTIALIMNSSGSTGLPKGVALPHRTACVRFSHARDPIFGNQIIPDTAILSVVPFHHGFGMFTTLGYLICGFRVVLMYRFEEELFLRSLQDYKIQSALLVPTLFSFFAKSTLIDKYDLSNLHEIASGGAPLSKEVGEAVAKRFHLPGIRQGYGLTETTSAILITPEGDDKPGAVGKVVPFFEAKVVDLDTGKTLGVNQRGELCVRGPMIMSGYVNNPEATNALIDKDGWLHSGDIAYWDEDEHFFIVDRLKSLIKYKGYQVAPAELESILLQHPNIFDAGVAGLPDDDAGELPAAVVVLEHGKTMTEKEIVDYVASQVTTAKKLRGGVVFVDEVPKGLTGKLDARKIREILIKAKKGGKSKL
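Purified P. pyralis luciferase, 10 nM final, with Km-level 10 uM D-luciferin and 10 uM ATP in 50 mM Tris acetate pH 7.5, 10 mM Mg acetate, 0.01% Tween-20, 0.05% BSA; 6-point qHTS titration about 60 µM downward; luminescence read.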
Rab9 promoter act – activates the Rab9 promoter. Huh7 Rab9 promoter-luciferase reporter, luminescence, 24 h. Potency, µM (highest dose often 9.22 µM), most hits filed as activators. 320,000 tested, 2.8% active; note: nearly all actives have a fitted effect of over 60% in size
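Luminescence from Amplite-detected luciferase (10 minutes, ambient) reports Rab9 promoter activation. Before that, stable Rab9-luciferase Huh7 cells (1500/well, reduced-serum OP-MEM I plus 10% FBS) were exposed to compound for 24 hours at 37C.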
NPC1 prom act – NPC1 promoter activation; Huh7 NPC1 promoter luciferase reporter, 24 h; Potency, µM (highest dose often 9.22 µM), actives largely listed as activators; 320,000 tested, 2.4% active; note: nearly all actives have a fitted effect of over 60% in size
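Huh7 cells stably carrying NPC1 promoter–luciferase, plated in Opti-MEM with 10% FBS for 2 h, were exposed to compound in DMSO for 24 h at 37 °C; luciferase reagent was added for 10 min and luminescence read.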
Numbers stand for hits; - = inactive; ? = inconclusive; . = no result given; [ ] = remark or other dose. Calls come from the whole dose curve; as a rule, active = well fitted curve in the direction sought with a large enough effect; inconclusive = small, poorly fitted or top-dose-only effect, or another doubt; inactive = no such curve, though single readings can be large; an effect the other way counts as inactive or inconclusive.

SMILES | SMN2 splice enh | ELG1 genotoxic | ELG1 repair inh | FLuc modulator | Rab9 promoter act | NPC1 prom act
Cc1c(Cc2ccccc2)c(=O)oc2cc(OC(=O)c3ccccc3)ccc12 | - | - | - | ? | - | -
Cc1cccc(NC(=O)c2onc3c2CCCC3)n1 | . | 0.92µM | ? | 0.757µM | 0.398µM | 0.501µM
CCOC(=O)N1CCC(Nc2ncnc3c2cnn3-c2ccc(Cl)cc2)CC1 | - | 11.6µM | ? | ? | ? | ?
COc1cc(Oc2nc(C(F)(F)F)nc3ccccc23)ccc1C=O | . | - | - | - | - | -
O=c1sc2ccccc2n1COc1ccccc1 | - | - | - | - | - | -
CC(C)[C@@H](CO)N(C)S(=O)(=O)c1ccccc1Br | . | - | - | . | . | .
C[C@H]1CN([C@@H](C)CO)C(=O)c2cc(NC(=O)C3CCCCC3)ccc2O[C@H]1CN(C)C(=O)Nc1ccc2c(c1)OCO2 | . | - | 1.3µM | . | . | .
COc1ccc(NC(=O)COC(=O)C2CC(=O)N(CCc3ccc(OC)c(OC)c3)C2)cc1Cl (stereo not drawn) | . | - | - | - | - | -
Cc1ccc(C(=O)CSc2nc3ccccc3o2)cc1 | - | - | ? | 13µM | ? | -
CSc1ncc(-c2ccccc2)cn1 | - | - | - | ? | - | -
O=C(NCCc1ccccc1)C1CCC(=O)N(Cc2cccc(C(F)(F)F)c2)C1 (stereo not drawn) | . | - | - | - | - | -
COc1ccc(Nc2ccc(C(F)(F)F)cc2[N+](=O)[O-])cn1 | . | - | - | - | - | -
CSc1ccccc1-c1n[nH]c(=S)o1 | - | - | - | ? | - | -
CCC(=O)Nc1ccc2c(c1)ncn2C | - | - | - | - | - | -
c1ccc(CN2CCC3(CC2)SSC2(CCN(Cc4ccccc4)CC2)SS3)cc1 | -[9.22 µM] | . | . | . | . | .
CC1CN(c2cc(-c3ccccc3)c3ccccc3n2)CC(C)O1 (stereo not drawn) | - | - | - | - | - | -
Cc1cc(OCc2cn3cccnc3n2)ccc1Cl | 11µM | 8.2µM | ? | 21µM | 2.8µM | ?
COc1cc(OC)cc(-c2nnc(SCC(=O)N(Cc3ccccc3)C(C)(C)C)o2)c1 | - | - | 23µM | - | - | -
NC(=O)c1ccsc1NC(=O)c1coc2ccccc2c1=O | 11µM | 7.3µM | ? | 2.4µM | 2µM | ?
CCCN(CCC)Cc1c(C(=O)N/N=C/C(C)=C\c2ccco2)nnn1-c1nonc1N | . | - | 20.6µM | - | - | -
Cc1ccc(NNC(=O)c2ccno2)c(C)c1 | . | - | 13µM | - | - | -
O=C(Nc1cccc(-c2ccc(N3CCCCC3)nn2)c1)C(F)(F)F | . | ? | ? | 1.35µM | 0.794µM | 0.282µM
O=c1[nH]c(=O)n(Cc2ccccc2)c2nc(-c3ccc(Oc4ccc(F)cc4)c([N+](=O)[O-])c3)n(CCO)c12 | - | - | ? | - | - | -
CS(=O)(=O)C1=NSC2=NC(=O)/C(=C\c3ccc(OC(=O)c4ccco4)cc3)C(=N)N21 | . | - | - | 24µM | - | -
COC(=O)c1sc(S(=O)(=O)Nc2ccc(C)c(C)c2)c(C(=O)OC)c1C | - | - | - | - | - | -
SMILES | SMN2 splice enh | ELG1 genotoxic | ELG1 repair inh | FLuc modulator | Rab9 promoter act | NPC1 prom act
COc1ccc(-c2nc(SCC(=O)Nc3ccc4c(c3)OCCO4)c(-c3ccc(F)cc3)[nH]2)cc1OC | - | . | . | 6.75µM | . | .
COc1ccc(-c2nc3c(c4c2C[C@H](c2ccccc2)OC4)CN(S(=O)(=O)c2ccc4c(c2)OCCN4C)CC3)c(C)c1 | -[9.22 µM] | . | . | . | . | .
Cc1ccc(-n2c(SCC(=O)Nc3cc(S(=O)(=O)N4CCOCC4)ccc3Cl)nc3ccccc3c2=O)cc1 | - | - | - | - | - | -
Cn1cnc([N+](=O)[O-])c1SCC(=O)O | -[9.22 µM] | . | . | . | . | .
COC(=O)c1cnn(-c2cc(Oc3ccccc3)ncn2)c1N | . | ? | ? | ? | 2.5µM | ?
Cc1ccccc1C(=O)NNC(=O)c1ccc(F)cc1 | - | - | ? | - | - | -
NC(=O)c1ccc(NC(=O)Nc2ccc3c(c2)OCO3)cc1 | . | ? | ? | 24µM | ? | ?
C=CCOC(=O)C1=C(C)NC(SCC(=O)N(CC)CC)=C(C#N)C1c1ccccc1 (stereo not drawn) | - | - | 16µM | - | - | -
O=C(N/N=C/c1ccccn1)c1cc(-c2ccccc2Cl)n[nH]1 | - | - | - | 24µM | - | -
CNC(=O)/C(C#N)=C/c1ccc(-c2nc3ccccc3s2)o1 | . | ? | ? | ? | 1.4µM | 2.8µM
O=C(COc1ccc(Cl)cc1Cl)NN=C1CCCCC1 | - | - | - | 7.6µM | - | -
O=C1N(c2ccccc2)CCN1c1ccccc1 | . | ? | ? | 1.51µM | 1.12µM | 0.501µM
COc1ccc(C(=O)O)cc1S(=O)(=O)NCCN(C)C | . | - | - | - | - | -
CCOc1ccc(-n2c(SCC(=O)N3CCCc4ccccc43)nc3c([nH]c4ccccc43)c2=O)cc1 | . | . | . | - | . | .
CC1CCc2c(sc(/N=C/N(C)C)c2C#N)C1 (stereo not drawn) | - | ? | ? | 15µM | 4.5µM | -
CCc1cccc(C)c1NC(=O)CNCc1ccccc1 | . | - | - | - | - | -
C=CCn1c(N)c(C(=O)OCCC)c2nc3ccccc3nc21 | . | - | 16µM | - | - | -
Nc1nc2ccccc2n1C(=O)c1cccs1 | 11.2µM | ? | ? | 2.69µM | 0.794µM | ?
Cc1cccc(Cn2c(SCc3ccc(C(=O)NCc4cccs4)cc3)nc3cccnc32)c1 | . | . | . | - | . | .
CC(NC(=O)c1ccccc1Br)c1nnc(SCC(=O)NC2=NCCS2)n1C (stereo not drawn) | . | - | - | - | - | -
